# Inconclusive results are not listed. The source made the active and inactive calls. Unless noted, no cut-off is given here; in the data, nearly all actives have AC50 up to about 26 µM.
# Columns and labels:
# [1] = viability loss in pontine glioma line – cell-based, SU-DIPG-XVII, MIPE5.0, CellTiter-Glo, qHTS, dose response (AID 1347060); details: CellTiter-Glo ATP luminescence;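 for AC50: cells exposed to compound for 48 hours before viability readout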
# [2] = viability loss in pontine glioma line – cell-based, SU-DIPG-XIII, MIPE5.0, CellTiter-Glo, qHTS, dose response (AID 1347064; cut-off not given, nearly all actives have AC50 up to about 23 µM;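 for AC50: cells exposed to compound for 48 hours before the viability read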); details: CellTiter-Glo ATP luminescence
# [3] = JHH-DIPG-1 glioma cell viability, MIPE5.0 library, CellTiter-Glo luminescence, qHTS (AID 1347067); details: JHH-DIPG-1 glioma viability, CellTiter-Glo ATP luminescence;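 note: cells exposed to compound for 48 hours before readout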
# [4] = growth inhibition of DIPG cells – cell-based, MIPE5.0 library, qHTS (AID 1347068; cut-off not given, nearly all actives have IC50 up to about 30 µM;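 for IC50: cells exposed to compound for 48 hours before viability readout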); details: SU-DIPG-XXV viability
# [5] = viability loss in pontine glioma line – cell-based, SU-DIPG-XXV, MIPE5.0, CellTiter-Glo, qHTS, dose response (AID 1347065); details: CellTiter-Glo ATP luminescence;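 note: cells exposed to compound for 48 hours before ATP readout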
# [6] = viability loss with induced miR-34 in A549 – imaging, A549 dox-inducible miR-34, nuclei and caspase counts, primary screen (AID 1347080;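 active = compounds whose cell count with miR-34 switched on is under 0.7 times the count with it off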); details: A549 miR-34 inducible, Hoechst nuclei count, 48 h
# [7] = MELAS cybrid and Rieske KO viability enhancers – cell-based, MELAS cybrids, Rieske KO mouse fibroblasts, CellTiter-Glo, primary screen (AID 1508586;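 active = mean z-score across replicates of 1.96 or higher in either the MELAS or the Rieske mutant cell line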;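 note: z relative to plate mean and SD of compound and empty wells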); details: low glucose
# [8] = growth inhibition, single agent or in combination, cell-based, chromothripsis tumors, cisplatin or BGB combos (AID 1671449; in the data active = inhibition above about 80%;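 note: cells exposed for 96 hours; 0% = vehicle DMSO and 100% = killing by high DMSO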); details: LFS_MB_P medulloblastoma cells
# [9] = growth inhibition, single agent and combos, cell-based, chromothripsis tumors, cisplatin or BGB combos (AID 1671450; in the data active = inhibition above about 80%;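 note: cells exposed to compound for four days; 0% = vehicle DMSO and 100% = cell killing by high DMSO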); details: HDN33 neuroblastoma cells, stronger effect = higher value
# [10] = growth inhibition, single agents and combos, ICB984, cell-based, cisplatin or BGB combos, synergistic combos for chromothripsis tumors (AID 1671451; call rule not given here;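 note: cells exposed for 96 hours before readout; 0% = vehicle DMSO and 100% = killing by high DMSO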); details: ICB984 medulloblastoma cells, drug combinations, stronger effect = higher value
# [11] = growth inhibition, single agents and combos, LFS_MB_1R, cell-based, cisplatin or BGB combos, synergistic combos for chromothripsis tumors (AID 1671452; in the data active = inhibition above about 80%;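 note: cells exposed for 96 hours before readout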); details: LFS_MB_1R medulloblastoma cells, stronger effect = higher value
# [12] = growth inhibition, single agents and combos, HTB85, cell-based, BGB or cisplatin IC20 combos, synergistic combos for chromothripsis tumors (AID 1671453; in the data active = inhibition above about 80%;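 note: cells exposed for 96 hours before readout; 0% = vehicle DMSO and 100% = high DMSO killing control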); details: HTB85 osteosarcoma cells, drug combinations, stronger effect = higher value
# [13] = growth inhibition, single agents and combos, CRL2098, cell-based, BGB or cisplatin IC20 combos, synergistic combos for chromothripsis tumors (AID 1671454; in the data active = inhibition above about 80%;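 note: cells exposed for 96 h before readout; 0% = vehicle DMSO and 100% = killing by high DMSO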); details: CRL2098 osteosarcoma cells, drug combinations, stronger effect = higher value
# [14] = growth inhibition, single agents and combos, HD-MB03, cell-based, BGB or cisplatin IC20 combos, synergistic combos for chromothripsis tumors (AID 1671455; in the data active = inhibition above about 83%;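 note: 0% = vehicle DMSO and 100% = high DMSO as cytotoxic control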); details: HD-MB03 medulloblastoma cells, stronger effect = higher value
# [15] = growth inhibition, single agents and combos, UWB1.289, cell-based, BGB or cisplatin combos, synergistic combos for chromothripsis tumors (AID 1671456; in the data active = inhibition above about 80%;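 note: cells exposed to compound for four days; 0% = vehicle DMSO and 100% = killing by high DMSO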); details: UWB1.289 ovarian carcinoma cells, stronger effect = higher value
# [16] = growth inhibition, MDA-MB-436, cell-based, BGB or cisplatin combos, synergistic combos for chromothripsis tumors (AID 1671458; call rule not given here;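 note: cells exposed for 96 hours; 0% = vehicle DMSO and 100% = killing by high DMSO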); details: MDA-MB-436 breast carcinoma growth inhibition, drug combinations, stronger effect = higher value
# [17] = BT084 cell growth, single and combined drugs, ICGC_MB145, cisplatin and BGB IC40 combos (AID 1671461; in the data active = inhibition above about 80%;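 note: cells exposed to drugs for 96 hours; 0% = vehicle DMSO and 100% = high DMSO full killing control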); details: BT084 medulloblastoma cells, drug combinations, stronger effect = higher value
# [18] = RCMB18 cell growth, single agent and combined, cisplatin and BGB IC40 combos (AID 1671462; in the data active = inhibition above about 80%;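 note: cells exposed to compound for four days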); details: RCMB18 medulloblastoma cells, stronger effect = higher value
# [19] = CRL1545 cell growth, single agent and combined, cisplatin and BGB IC20 combos (AID 1671464; in the data active = inhibition above about 80%;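 note: cells exposed to compound for 96 hours before readout; 0% = vehicle DMSO and 100% = high DMSO killing control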); details: CRL1545 osteosarcoma cells, stronger effect = higher value
# [20] = stronger effect = lower value, cell number ratio, induced over uninduced
# [21] = measured here: relative caspase fold change +Dox/-Dox
# [22] = measured here: total cells with miR-34 induction, stronger effect = lower value
# [23] = measured here: total cells without miR-34 induction
# [24] = MELAS cybrid survival, CellTiter-Glo 48 h, stronger effect = higher value
# [25] = Rieske KO mouse fibroblast survival, CellTiter-Glo 72 h
# [26] = measured here: combination with BGB IC40, at 0.05 µM
# [27] = measured here: with BGB IC20 combination, at 0.5 µM
# [28] = measured here: with cisplatin IC20 combination, at 0.5 µM
# [29] = measured here: combination with cisplatin, at 0.5 µM
compound,measurement,setting,value
C[C@@]1(c2ncncc2F)NC(=O)c2cc(-c3cn[nH]c3)ccc21,outcome,[1],inactive
same,outcome,[2],inactive
same,outcome,[3],inactive
same,outcome,[4],inactive
COc1ccc2c(C(=S)N(C)CC(=O)O)cccc2c1C(F)(F)F,outcome,[1],inactive
same,outcome,[2],inactive
same,outcome,[3],inactive
same,outcome,[4],inactive
CC(C)[C@H]1C(=O)N[C@@H](CCCN=C(N)N)C(=O)NCC(=O)N[C@@H](CC(=O)O)C(=O)N[C@H](Cc2ccccc2)C(=O)N1C,outcome,[1],inactive
same,outcome,[2],inactive
same,outcome,[3],inactive
same,outcome,[4],inactive
CC(=O)Nc1ccc(C(=O)NC(C)(C)C)cc1,outcome,[1],inactive
same,outcome,[2],inactive
same,outcome,[3],inactive
NCC1CCN(c2nccc(-c3ccc4ccccc4c3)n2)CC1,AC50,[1],11.8 µM (active)
same,AC50,[2],16.6 µM (active)
same,AC50,[3],10.5 µM (active)
Cc1[nH]c2ccc(F)cc2c1-c1nc2c3cccnc3c3ncccc3c2[nH]1,AC50,[1],6.79 µM (active)
same,AC50,[2],1.35 µM (active)
same,AC50,[5],1.91 µM (active)
same,IC50,[4],2.7 µM (active)
CC(C)N(C[C@H]1O[C@@H](n2cnc3c(N)ncnc32)[C@H](O)[C@@H]1O)C1CC(CCc2nc3ccc(C(C)(C)C)cc3[nH]2)C1 (some centres not stated),outcome,[1],inactive
same,outcome,[2],inactive
same,outcome,[3],inactive
same,outcome,[4],inactive
CN1CCN(c2ncc(-c3cc(Cl)cc(Cl)c3Cl)c(N)n2)CC1,outcome,[1],inactive
same,outcome,[2],inactive
same,outcome,[3],inactive
same,outcome,[4],inactive
[2H]C([2H])([2H])C(O)([C@@H](C)/C=C/[C@@H](C)[C@H]1CC[C@H]2/C(=C/C=C3C[C@@H](O)C[C@H](O)C3)CCC[C@]12C)C([2H])([2H])[2H],outcome,[1],inactive
same,outcome,[2],inactive
same,outcome,[3],inactive
CC(C)=CCC[C@](C)(O[C@@H]1O[C@H](CO[C@@H]2O[C@H](CO)[C@@H](O)[C@H](O)[C@H]2O)[C@@H](O)[C@H](O)[C@H]1O)[C@H]1CC[C@]2(C)[C@@H]1[C@H](O)C[C@@H]1[C@@]3(C)CC[C@H](O[C@@H]4O[C@H](CO)[C@@H](O)[C@H](O)[C@H]4O[C@@H]4O[C@H](CO)[C@@H](O)[C@H](O)[C@H]4O)C(C)(C)[C@@H]3CC[C@]12C,outcome,[1],inactive
same,outcome,[2],inactive
same,outcome,[3],inactive
same,outcome,[4],inactive
c1cc(-c2cnn3cc(-c4ccc(N5CCNCC5)cc4)cnc23)c2cccnc2c1,AC50,[1],7.42 µM (active)
same,AC50,[2],6.61 µM (active)
same,AC50,[5],7.42 µM (active)
same,IC50,[4],9.34 µM (active)
same,fold change,[6]; [20],1.02 (inactive)
same,fold change,[6]; [21],0.321
same,cell count,[6]; [22],216
same,cell count,[6]; [23],212
same,z-score,[7]; [24],1.7 (inactive)
same,z-score,[7]; [25],0.379
Cc1noc(-c2ccc(-c3ccc(C4(C(=O)O)CC4)cc3)cc2)c1NC(=O)O[C@H](C)c1ccccc1,AC50,[1],23.5 µM (active)
same,AC50,[5],23.5 µM (active)
O=C(Nc1cccc(C(F)(F)F)c1)Nc1cc(S(=O)(=O)NC2CC2)ccc1-c1ccsc1,outcome,[1],inactive
same,outcome,[2],inactive
same,outcome,[3],inactive
same,outcome,[4],inactive
same,fold change,[6]; [20],0.892 (inactive)
same,fold change,[6]; [21],0.311
same,cell count,[6]; [22],6420
same,cell count,[6]; [23],7200
same,z-score,[7]; [24],-0.374 (inactive)
same,z-score,[7]; [25],-0.851
Cc1cc2c(F)c(Oc3ncnn4cc(OCC(C)OC(=O)C(C)N)c(C)c34)ccc2[nH]1 (configuration not stated),AC50,[1],16.6 µM (active)
same,AC50,[2],16.6 µM (active)
same,fold change,[6]; [20],1.09 (inactive)
same,fold change,[6]; [21],0.564
same,cell count,[6]; [22],4840
same,cell count,[6]; [23],4460
same,z-score,[7]; [24],0.128 (inactive)
same,z-score,[7]; [25],1.06
O=C(CCCCCCNC(=O)c1cnc(N(c2ccccc2)c2ccccc2Cl)nc1)NO,AC50,[1],8.33 µM (active)
same,AC50,[2],3.72 µM (active)
same,AC50,[3],7.42 µM (active)
same,inhibition,"[8]; at 0.5 µM, stronger effect = higher value",-18.4% (inactive)
same,inhibition,"[8]; measured here: combination with BGB IC20, at 0.005 µM",-0.623%
same,inhibition,"[8]; measured here: combination with BGB IC40, at 0.005 µM",-22.7%
same,inhibition,[8]; [26],-0.542%
same,inhibition,"[8]; measured here: combination with cisplatin, at 0.5 µM, stronger effect = higher value",-15.1%
same,inhibition,"[8]; measured here: combination with cisplatin, at 5 µM, stronger effect = higher value",99.5%
same,inhibition,"[9]; BGB combo, at 5 µM",50.4%
same,inhibition,[9]; at 0.5 µM,18.7% (inactive)
same,inhibition,"[9]; cisplatin combo, at 5 µM",56.8%
same,inhibition,[9]; [27],15.8%
same,inhibition,[9]; [28],22.8%
same,inhibition,"[9]; single agent, at 5 µM",62.1%
same,inhibition,"[10]; BGB IC20 combo, at 0.005 µM",12.6%
same,inhibition,"[10]; BGB IC40 combo, at 0.005 µM",-39.2%
same,inhibition,"[10]; BGB IC40 combo, at 0.05 µM",39.9%
same,inhibition,[10]; at 0.5 µM,-20.1% (inactive)
same,inhibition,"[10]; cisplatin combo, at 0.05 µM",37.5%
same,inhibition,"[10]; cisplatin combo, at 0.5 µM",-17.2%
same,inhibition,"[10]; cisplatin combo, at 5 µM",-24.9%
same,inhibition,"[10]; measured here: 5 uM single agent, at 5 µM",-20.1%
same,inhibition,[11]; at 0.5 µM,-5.6% (inactive)
same,inhibition,[11]; [26],-9.58%
same,inhibition,[11]; [29],-15.4%
same,inhibition,"[11]; measured here: combination with cisplatin, at 5 µM",66.7%
same,inhibition,[12]; at 0.5 µM,-4.65% (inactive)
same,inhibition,"[12]; measured here: with BGB IC20, at 0.5 µM",-17.2%
same,inhibition,"[12]; measured here: with BGB IC20, at 5 µM",33.1%
same,inhibition,"[12]; measured here: with cisplatin IC20, at 0.5 µM",-7.92%
same,inhibition,"[12]; measured here: with cisplatin IC20, at 5 µM",47.7%
same,inhibition,"[12]; single agent, at 5 µM",54%
same,inhibition,[13]; at 0.5 µM,-36.3% (inactive)
same,inhibition,"[13]; measured here: combination with BGB at IC20, at 0.5 µM",-46.5%
same,inhibition,"[13]; measured here: combination with cisplatin at IC20, at 0.5 µM",-0.706%
same,inhibition,[14]; at 0.5 µM,7.2% (inactive)
same,inhibition,"[14]; measured here: combo with BGB at IC20, at 0.5 µM",-0.477%
same,inhibition,"[14]; measured here: combo with cisplatin at IC20, at 0.5 µM",8.58%
same,inhibition,[15]; at 0.5 µM,8.33% (inactive)
same,inhibition,"[15]; measured here: inhibition with BGB combination, at 0.05 µM",-28.3%
same,inhibition,"[15]; measured here: inhibition with cisplatin combination, at 0.05 µM",-17.7%
same,inhibition,[16]; at 0.5 µM,-11.7% (inactive)
same,inhibition,"[16]; measured here: BGB combination, at 0.5 µM",-16.5%
same,inhibition,"[16]; measured here: BGB combination, at 5 µM",16.3%
same,inhibition,"[16]; measured here: cisplatin combination, at 0.5 µM",-18%
same,inhibition,"[16]; measured here: cisplatin combination, at 5 µM",30.9%
same,inhibition,[17]; at 0.5 µM,2.48% (inactive)
same,inhibition,"[17]; cisplatin combination, at 0.5 µM",7.21%
same,inhibition,"[17]; cisplatin combination, at 5 µM",78.9%
same,inhibition,"[17]; measured here: BGB IC40 combination 0.05 uM, at 0.05 µM",-0.825%
same,inhibition,"[17]; single agent, at 5 µM",65%
same,inhibition,[18]; at 0.5 µM,-4.94% (inactive)
same,inhibition,"[18]; cisplatin combo, at 5 µM",64.2%
same,inhibition,"[18]; measured here: BGB IC40 combination, at 0.05 µM",-4.49%
same,inhibition,[18]; [29],5.58%
same,inhibition,"[18]; single agent, at 5 µM",31.8%
same,inhibition,[19]; at 0.5 µM,32.3% (inactive)
same,inhibition,[19]; [27],16.7%
same,inhibition,[19]; [28],40.1%
same,inhibition,"[19]; single agent, at 0.05 µM",-5.85%
same,inhibition,"[19]; single agent, at 5 µM",88.6%
Nc1n[n+]([O-])c2ccccc2[n+]1[O-],outcome,[1],inactive
same,outcome,[2],inactive
same,outcome,[4],inactive

# From PubChem BioAssay
